# aSyn UTR act: Activators working through SNCA 5'UTR binding (MLPCN) | alpha-synuclein 5'UTR reporter, activators screen | activity score, % (tested at 7.5 µM), hits read low | 300,000 tested, 7.1% active; in the data active means activity score below about -60%
# Numbers without * were called inactive; ! = not confirmed by another sample. Not all results are given here.
SMILES,aSyn UTR act
Oc1[nH]c2ccccc2c1C=Nc1ccc2c(c1)OCO2,-285*
COc1ccc(/C=C2/C(=O)N(c3ccccc3)N=C2C)cc1,61
Cc1cc(Cl)c2oc(C(=O)N(C)C3CCOC3)c(C)c2c1 (centres undefined),-108*
O=c1c2ccccc2ncn1-c1ccc(Cl)cc1,-103*!
Cc1ccc(NC(=O)n2ncc3c(C)cccc32)cc1F,-71*
CC1(C)OC2OC(COC(=O)c3ccccc3)C3OC(C)(C)OC3C2O1 (centres undefined),-89*
CCN1CCN(C(CNC(=O)c2ccc3c(c2)OCO3)c2cccnc2)CC1 (centres undefined),-69*
C(=N\NCc1ccccc1)/c1ccc2nccnc2c1,-106*
COc1ccc(NC(=O)Nc2nc3ccccc3s2)cc1,-150*
COc1ccc(-c2csc(N(C)C(=O)c3cccs3)n2)cc1,-126*
COc1ccc(NC(=O)CC2CC3CCC2C3)cn1 (centres undefined),-68*
O=C(NNC(=O)c1cc2ccccc2cc1O)c1cccs1,-193*
CN(C)CCCN(C(=O)c1ccc(S(=O)(=O)N2CCc3ccccc32)cc1)c1nc2ccc(Cl)cc2s1,58
COc1ccccc1N1CCN(Cc2ccc(O)c3ncccc23)CC1,77
C=CCOc1c(CNc2cccc(C(=O)O)c2)cccc1OC,-78*
Cc1cc(/C(N)=N/OC(=O)c2ccc(Cl)cc2)no1,-201*
Cc1ccc2c(c1)COc1c3ccc(C(=O)N4CCCCC4)cc3nn1-2,-108*
O=C(NC(=S)Nc1cc([N+](=O)[O-])ccc1Cl)c1ccccc1,-85*
COc1ccccc1C(CCNCc1ccc(N(C)C)cc1)c1ccc(OC(C)C)cc1 (centres undefined),135
NNc1nc2c(-c3ccc(Cl)cc3)nnn2c2ccccc12,-92*
CCOC(=O)/C(=C\c1ccccc1)NC(=O)c1ccccc1,-105*
CCOc1ccc(-c2cc(C(=O)N/N=C(\C)c3cccnc3)c3ccccc3n2)cc1,-92*
O=C(N/N=C/c1ccc[nH]1)c1sc2ccccc2c1Cl,-105*
Cc1cccc(NC(=O)c2cc3c(s2)-c2c(C)cccc2OC3)n1,-144*
Cc1ccc(NC(=S)N/C(=N/S(=O)(=O)c2ccccc2)c2ccccc2)cc1,-205*
SMILES,aSyn UTR act
CC(C)Oc1ccc(C(=O)NCc2cccs2)cc1,-85*
O=C(Nc1ccccc1)c1ccc(C(=O)Nc2ccccc2)nc1,-182*
Cc1ccc(NC(=O)c2cc3cc(OC(F)(F)F)ccc3[nH]2)cc1,-77*
Nc1nnnn1/N=C/C(Br)=C/c1ccccc1,-251*
Cc1cc(C(=O)CSc2ccc(Cl)cc2)cc(C)c1OC(=S)N(C)C,-179*
CCCCN1C(=O)C(=O)N(c2ccccc2)C1=S,-135*
O=C(Nc1cccnc1)c1ccc(Oc2ccccc2)cc1,-70*
CCOC(=O)C1CCN(C(=O)c2cc(COc3ccc(F)cc3F)on2)CC1,-144*
Nc1nc(-c2cccnc2)nc2sc3c(c12)CCCC3,-122*
Cc1cc(C(=O)COC(=O)c2ccc[nH]c2=O)c(C)n1C,-68*
N#Cc1ccccc1NC(=O)COc1ccc2c(c1)OCO2,-130*
COc1ccc(/C=C/c2n[nH]c(=O)c(C#N)c2C)cc1,-71*
C=C[C@@]1(C)CC(=O)[C@]2(O)[C@@]3(C)[C@@H](O)CCC(C)(C)[C@@H]3[C@H](O)[C@H](OC(C)=O)[C@@]2(C)O1,72
O=C(NCc1cc2ccccc2[nH]1)c1ccccc1F,-81*
CCCC(=O)Nc1ccc(C(=O)/C=C/c2ccc(SC)cc2)cc1,-70*
Cc1ccc(-c2cc(C(=O)Nc3nn[nH]n3)c3ccccc3n2)cc1,-69*
Cc1cc2cc(NC(=O)c3ccco3)ccc2[nH]1,-141*
Fc1ccccc1CSCc1nc2ccccc2[nH]1,-133*
Cc1nc(N)sc1-c1csc(Nc2ccccn2)n1,-168*
CCCCOC(=O)Nc1ccc(N2CCCCC2)cc1,-158*
O=C(NCc1ccc(Cl)cc1)c1cnn2ccccc12,-142*
COC(=O)CNc1c(-c2ccccc2)nc2ccc(Br)cn12,-69*
Cn1cc(Cl)c(C(=O)OCC(=O)Nc2nc(-c3ccc(Br)cc3)cs2)n1,-110*
CCOC(=O)c1c(SCC(=O)Nc2nccs2)nc(C)c(C)c1C,-68*
Cc1ccc(-c2nc(N/N=C/c3ccncc3)c3ccccc3n2)cc1,-120*
SMILES,aSyn UTR act
COc1ccc(C(=O)NNC(=O)c2ccccn2)cc1,79
O=C(Nc1nc2c(F)cccc2s1)c1ccc([N+](=O)[O-])o1,-95*
COc1ccc(OC)c(Cc2nnc(CCC(=O)N3CCCCC3c3nccs3)o2)c1 (centres undefined),-116*
CC1(CC(=O)N/N=C/c2ccc(OCc3ccc(Cl)cc3Cl)cc2)OCCCO1,-106*
O=C(c1cccs1)N1CCN(c2ncc(C(F)(F)F)cc2Cl)CC1,-71*
CC(=O)c1ccc(NC(=O)c2noc3c2CCCCC3)cc1,-87*
O=C(/C(=C/c1ccc(Cl)cc1)c1nc2ccccc2[nH]1)c1ccccc1,-217*
C=C1c2ccccc2NC(=S)N1Cc1ccc2c(c1)OCO2,-99*
Oc1ccc(F)cc1-c1cc(-c2ccc3c(c2)OCCO3)n[nH]1,-151*
COc1ccc2c(c1)C(C)=CC(C)(C)N2S(=O)(=O)c1ccc(C)cc1,-63*
CNc1nn(-c2cccc(Cl)c2)nc1N,-97*
Fc1ccc(-c2nnc(-c3ccc(Cl)cc3)o2)cc1,-194*
CC(=O)Cc1nsc(Nc2ccc(C)cc2)n1,-93*
Cc1ccc(CCC(=O)Nc2ccccc2F)s1,-91*
COCCNC(=O)c1nc2ccccc2s1,-83*
Cc1ccc(C(=O)Nc2ccc(NC(=O)c3ccco3)c(C)c2)cc1,-67*
CCN1/C(=C/c2sc(-c3ccccc3C)c[n+]2C)Sc2ccccc21,94
CSc1ccc(-c2nnn(Cc3ccc(Br)cc3)n2)cc1,-74*
Cc1ccc(Nc2cc(C)nc(-c3ccccc3)n2)cc1,-124*
c1ccc2c(C3=NNC(=NC4CCCCC4)SC3)c[nH]c2c1,-140*
Clc1ccc(N/N=C/c2cccnc2)cc1,-123*
Cc1cc(NC(=O)NC(=O)c2ccccc2)no1,-120*
CC(=O)N(C(C)=O)n1c(C)nc2sc3c(c2c1=O)CCCC3,51
CS(=O)(=O)N1N=C(c2ccccc2)CC1c1ccc2nccnc2c1 (centres undefined),-77*
O=C(Nc1nc2ccccc2s1)Nc1ccc(F)cc1F,-119*
SMILES,aSyn UTR act
COc1ccc(-c2cnnc(N/N=C/c3ccc(O)c(OC)c3)n2)cc1,-95*
O=C1CC(/C=C/c2ccncc2)=Nc2ccccc2N1,-65*
c1ccc2nc3c(nc2c1)c1ccccc1n3CCN1CCOCC1,-80*
O=C(Nc1nc(-c2cccnc2)cs1)c1cccc([N+](=O)[O-])c1,-84*
CC(C)OC(=O)/C(C#N)=C/c1c[nH]c2ccccc12,-80*
CCOC(=O)N1CCN(c2ccc(C(=O)c3ccccc3)cc2F)CC1,-99*
CCOC(=O)COn1c(=O)c(-c2cc3ccccc3o2)[n+]([O-])c2ccccc21,-114*
CCOc1ccc(C(=O)CSc2nnc(N)s2)cc1,-74*
CC(=O)c1sc(N/N=C/c2cccc([N+](=O)[O-])c2)nc1C,-170*
CCC(=O)NCCc1nc2cc(NC(=O)COc3ccccc3)ccc2n1C,-113*
COc1cccc(Nc2nnc(SCC3CCCCO3)s2)c1 (centres undefined),-76*
O=C1CCCN1CCCNc1ncnc2c1cnn2-c1ccc(Cl)cc1,-152*
CC1CCN(C(=O)c2ccc(-c3ccccc3Cl)o2)CC1,-104*
Cc1cc2nc(-c3ccc[nH]c3=O)[nH]c2cc1C,77
Cc1cc(NC(=O)c2ccc([N+](=O)[O-])cc2Cl)no1,-129*

# Screens from PubChem.
